Compounds without any hit were thinned out: in the full panel of roughly 83,000, 20% have a hit.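 Each cell line was grown in a 96-well plate and treated with one concentration of compound for 48 hours. Values below 10 were considered active.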 Active and inactive are the calls of the source.
How the values were obtained:
Assay in all cases: NCI-60 one-dose screen, 48 h (100 = growth as untreated, 0 = no growth, -100 = all killed)
Conditions in all cases: 10 µM unless noted
[1] = test system: T-47D breast
[2] = test system: BT-549 breast
[3] = test system: MDA-MB-435 melanoma
[4] = test system: SW-620 colon
[5] = test system: MCF7 breast
[6] = test system: HCT-116 colon
[7] = test system: HCC-2998 colon
[8] = test system: KM12 colon

Measured: growth

O=C(CN1CCCCC1)Nc1ccc2oc(=O)ccc2c1
inactive: [1] 103% | [2] 107% | [3] 113% | [4] 97.9% | [5] 96% | [6] 101% | [7] 110% | [8] 104%

CCOC(=O)c1sc2nc(-c3cccc(OC)c3)nc(N3CCOCC3)c2c1C
inactive: [1] 92.8% | [2] 94.9% | [3] 96.9% | [4] 110% | [5] 90.4% | [6] 96.6% | [7] 99.6% | [8] 97.5%

CC(=O)c1cc2c(N)c(C(=O)Nc3ccccc3)sc2nc1C
inactive: [1] 99.5% | [2] 67.3% | [4] 69.4% | [5] 59.8% | [6] 102% | [7] 79.4% | [8] 75.1%
active: [3] -29.3%

O=C(COc1ccc(/C=C2\COc3ccccc3C2=O)cc1)Nc1nccs1
inactive: [1] 90% | [3] 105% | [4] 69.1% | [5] 15% | [6] 38.1% | [7] 168% | [8] 43.3%
active: [2] 2.68%

Cc1nc(/N=C(\N)NC(=O)Nc2cccc([N+](=O)[O-])c2)sc1C
inactive: [1] 80.8% | [2] 65.8% | [4] 40.1% | [5] 31.1% | [6] 71.1% | [7] 84.1% | [8] 72.1%
active: [3] 8.17%

O=C1CC(=NCC(=O)n2c(-c3ccccc3)nc3ccccc32)NN1
inactive: [1] 89.4% | [2] 107% | [3] 105% | [4] 100% | [5] 72.7% | [6] 94.6% | [7] 109% | [8] 101%

Brc1ccc(-c2csc(Nc3ccccn3)n2)cc1
active: [7] -5.04%
inactive: [1] 53.7% | [2] 112% | [3] 88.5% | [4] 103% | [5] 34.5% | [6] 81.3% | [8] 86.4%

CC1=C[C@H]2c3c(c(O)c(O)c4oc5cc(O)ccc5c(=O)c34)[C@H](c3cc(O)c(O)c4oc5cc(O)ccc5c(=O)c34)[C@H]2C(C)(C)C1
inactive: [1] 18.1% | [2] 31.4% | [3] 20% | [4] 19.5% | [5] 15.4% | [7] 75.4% | [8] 15%
active: [6] 1.38%

c1ccc(-c2c(-c3ccccc3)[n+](Cc3ccc4ccccc4c3)c(-c3ccc(-c4nc5ccccc5s4)cc3)n2Cc2ccc3ccccc3c2)cc1
active: [1] -78.2% | [2] -87.5% | [3] -76.9% | [4] -78.3% | [5] -65.5% | [6] -83.5% | [7] -93.8% | [8] -88.1%

Cn1ccnc1C(=O)/C=C/c1ccc(CC(=O)Nc2ccccc2)cc1
active: [4] 2.2% | [8] 3.7%
inactive: [1] 15.2% | [2] 22.4% | [3] 13.5% | [5] 12% | [6] 18.2% | [7] 29%

COc1ccc(-c2nc3cc(C(=O)Nc4cc(OC)c(OC)c(OC)c4)ccc3n2C2CCCCC2)cc1
inactive: [1] 97.4% | [2] 94.6% | [3] 46% | [4] 92.5% | [5] 91.2% | [6] 93.5% | [7] 104% | [8] 91.9%

CSc1ccc(SC2c3ccc(C)cc3Oc3nc(N)c(C#N)c(N)c32)cc1 (stereo not drawn)
active: [1] -45.1% | [2] -87.2% | [3] -86.7% | [4] -68.1% | [5] -52.2% | [6] -83.3% | [7] -88.2% | [8] -42.3%

CC(=O)Oc1ccc(Cl)cc1CN(C(C)=O)C1CCCCC1
inactive: [1] 104% | [2] 107% | [3] 115% | [4] 105% | [5] 97.6% | [6] 102% | [7] 99.4% | [8] 112%

COc1ccc(CCNc2nc(SC)nc(-c3cccc([N+](=O)[O-])c3)c2C#N)cc1OC
inactive: [1] 79.3% | [2] 42.2% | [3] 87.7% | [4] 92.9% | [5] 86.8% | [6] 82% | [7] 93.6% | [8] 99.1%

COc1ccc(/C=C/C(=O)c2cc(O)ccc2O)cc1
inactive: [1] 89.8% | [2] 90.4% | [3] 75.8% | [4] 100% | [5] 94% | [6] 97.4% | [7] 106% | [8] 84.1%

O=C(COc1cccc(/C=C2\COc3ccccc3C2=O)c1)Nc1nccs1
inactive: [1] 54.7% | [3] 53.5%
active: [2] -79.6% | [4] -40.7% | [5] -12.5% | [6] -100% | [7] -85.6% | [8] -44.6%

CCCOc1cc2ccccc2cc1C(=O)Nc1nc(N)c2c(ccc3nccc32)[nH]1
active: [1] -51% | [2] -41% | [3] -94.5% | [4] -80.4% | [5] -52.3% | [6] -58.9% | [7] -68.3% | [8] -72.8%

COc1cc2c(cc1-c1c(C)noc1C)ncc1nc(C3CCCC3)n([C@H](C)COC(F)F)c12
inactive: [1] 29.7% | [2] 54.8% | [3] 32.4% | [4] 57.5% | [5] 19.9% | [6] 31% | [7] 43.3% | [8] 45.8%

CC(=O)c1cc2c(N)c(C(=O)Nc3cccc4ccccc34)sc2nc1C
active: [3] -34%
inactive: [1] 42.7% | [2] 46.5% | [4] 17.8% | [5] 22.1% | [6] 29.3% | [7] 37.1% | [8] 22%

CCc1nnc(CNc2ccc(Cl)cc2)o1
inactive: [1] 93.9% | [2] 96.4% | [3] 101% | [4] 97.7% | [5] 91.3% | [6] 96.1% | [7] 97.6% | [8] 101%

Cc1ccccc1COc1ccc(-c2onc(C)c2-c2ccc(Cl)cc2)cc1
inactive: [1] 61.1% | [2] 66.2% | [4] 31.7% | [5] 31.7% | [6] 34% | [7] 86.6% | [8] 54.3%
active: [3] -1.01%

O=C1c2cc3c(cc2-c2c1c1ccc(Cl)cc1c(=O)n2CCCN1CCOCC1)OCO3
inactive: [1] 28.6% | [2] 59.6% | [3] 85.4% | [4] 57.2% | [5] 18.5% | [6] 56.3% | [7] 74.4% | [8] 75.2%

Cc1cc(NS(=O)(=O)c2ccc(-c3cnc(C4CC4)o3)cc2)ccc1Cl
inactive: [1] 32.4% | [2] 28.8% | [4] 21.7% | [5] 11.1% | [6] 13.3% | [7] 25.1% | [8] 27%
active: [3] 0.57%

COc1cc(-c2nc3ccccc3[nH]2)ccc1OCc1nnc(-c2ccc(CC(C)C)cc2)o1
inactive: [1] 57.2% | [2] 88.5% | [3] 98% | [4] 103% | [5] 79.6% | [6] 82% | [7] 119% | [8] 102%

COc1ccc(Nc2nc(SC)nc(-c3cccc([N+](=O)[O-])c3)c2C#N)cc1
inactive: [1] 70.1% | [2] 86.9% | [3] 66.5% | [4] 57.9% | [5] 66.7% | [6] 15.8% | [7] 94.3% | [8] 97.7%

CN1CCN=C1c1ccc(NC(=O)c2ccc(C(=O)Nc3ccc(C4=NCCN4C)cc3)cc2)cc1
inactive: [1] 86.7% | [2] 97.5% | [3] 108% | [4] 102% | [5] 76.5% | [6] 91.1% | [7] 112% | [8] 98.7%

COc1ccc(S(=O)(=O)N2CCCCC2)cc1NC(=O)c1[nH]c(C)c2c1CCCCC2=O
inactive: [1] 15.2% | [2] 50.1% | [3] 21.7% | [4] 54% | [5] 12.3% | [6] 17.6% | [7] 15.8% | [8] 24.9%

N#C/C(=C\c1ccc(-c2ccc(Cl)c(Cl)c2)o1)c1nc(-c2ccco2)cs1
inactive: [2] 109% | [3] 103% | [4] 103% | [5] 12.5% | [6] 97.9% | [8] 50.6%
active: [1] -21.3% | [7] 0.932%

Cc1cc2nc3[nH]c4ccccc4c3nc2cc1C
inactive: [1] 58.9% | [2] 92.4% | [3] 120% | [4] 73.3% | [5] 48.2% | [6] 46.1% | [7] 98.4% | [8] 77.9%

COc1cc2nc(N3CCCC3)nc(Nc3ccccc3)c2cc1OC
active: [1] -49.1% | [2] -70.9% | [3] -61.4% | [4] -20.4% | [5] -71.6% | [6] -79.4% | [7] -51.2%
inactive: [8] 33%

CCCCN(CCCC)CCCn1c(-c2ccccc2)ccc1-c1ccccc1
inactive: [1] 67.4% | [2] 74.1% | [3] 85.7% | [4] 65.1% | [5] 58.4% | [6] 34.1% | [7] 59.9% | [8] 61.7%

From PubChem BioAssay (NCI)
